# Assay results published in PubChem BioAssay (EPA / NIEHS).
# Calls of active or inactive are those of the source. Rule for the calls: active = hit-call score of the fitted dose curve at least 0.9, where 1 is the maximum; inactive = score below 0.9.
# Read-out: sulfotransferase 2A1 (SULT2A1), SULT2A1 (gene 6822)
# Assay: LTEA_HepaRG_SULT2A1: Life Technologies and Expression Analysis (LTEA) Assay for sulfotransferase 2A1 (SULT2A1) using HepaRG (AID 2283531)
# Details: mRNA level, 48 h; actives raise or lower the signal
# Description: LTEA_HepaRG is a cell based, multiplexed-readout assay that uses HepaRG, a human liver cell line, with measurements taken at 48 hours after chemical dosing on a 96-well plate.LTEA_HepaRG_SULT2A1 is one of 102 assay component(s) measured in the LTEA HepaRG cell culture assay. It is a marker of NR mediated transport.Data from the assay component LTEA_HepaRG_SULT2A1 was analyzed into 1 endpoint. This assay endpoint, LTEA_HepaRG_SULT2A1, was analyzed with bidirectional fitting relative to DMSO as the negative control and baseline of activity. Using a type of inducible reporter, measures of mRNA induction for gain or loss-of-signal activity can be used to understand regulation of transcription factor activity. To generalize the intended target to other relatable targets, this assay endpoint is annotated to the transferase intended target family, where the subfamily is sulfotransferase.
# A total of 1060 chemcials from the ToxCast library were tested in eight-point concentration-response experiments. Cell culture and cytotoxicity assays were conducted at Thermo Fisher Scientific's Custom Services facility (Madison, WI). A single lot of human HepaRG cells (Thermo Fisher Scientific, Frederick, MD) was used for the cell culture experiments. 96-well format collagen type I coated plates of human HepaRG cells were prepared using established methods. Briefly, cryopreserved HepaRG cells were thawed, plated at a density of approximately 100,000 cells/well in HepaRG Thaw, Plate, and General Purpose media (HPRG770, Thermo Fisher Scientific), and incubated for 48 hours. 0.5% DMSO was selected as vehicle control to balance the requisite need of DMSO in HepaRG cultures to maintain differentiation (for example, baseline metabolism, proportions of hepatocytes vs. cholangiocytes), while enabling further hepatic receptor pathway activation (for example, PXR and CAR) in response to chemical exposure. 48 hours after plating, the culture medium was replaced with HepaRG Serum-Free Incudtion Media. Cells were exposed to each test chemical in duplicate and maintained in CO2 incubators for another 48 hours. Chemical plates were thawed to room temperature and 200x concentrations of treatment groups were prepared. 8-point conentration-reponse curves were made with the highest exposure at 100 uM, followed by half-log dilutions, all in 0.5% DMSO. Each test plate contained variouse controls, induction positive controls (1mM phenobarbital), cytotoxicity positive controls ([…] aflatoxin B1), vehicle controls (0.5% DMSO), and total lysis controls (0.5% DMSO). Cell morphology images were taken using an Essen IncuCyte FLR automated microscope, with six 96-well plates imaged in about 24 minutes. Images were captured and exported and JPEG files. Spent culture media was transfered to black-well plates for the LDH assay, and remaining media was sorted at -80 C for later use. Cells were treated with RLT buffer and frozen until shipped for gene expression analysis. Total RNA was isolated from the cell suspension in 75 uL of Buffer RLT (Qiagen, Germantown, MD 20874) by Quintiles/Expression Analysis (Durham, NC) using a custom isolation procedure. Total RNA from each plate well was transferred to a preamplification plate. Fluidigm's 96.96 Dynamic ArrayTM (Fluidigm, Amsterdam, the Netherlands) technology was used for gene expression analyses by quantitative reverse transcription polymerase chain reaction (qRT-PCR, performed by Quintiles/Expression Analysis, Durham, NC)89. Standard TaqManTM Assays (Applied Biosystems/ThermoFisher Scientific, Foster City, CA) were used to assess the expression of 93 genes selected based on their selectivity and sensitivity to important hepatic receptors known to be modulated by environmental chemicals; importance in human hepatocyte functionality; and hepatotoxicity. […]
row,Structure (SMILES),outcome
1,CCC1(c2ccccc2)C(=O)N=C(O)NC1=O (stereo not given),inactive
2,ClC(Cl)(Cl)c1ccccc1,inactive
3,O=[N+]([O-])c1ccccc1,inactive
4,CCCN(CCC)c1c([N+](=O)[O-])cc(C(C)C)cc1[N+](=O)[O-],inactive
5,Cc1ccc([N+](=O)[O-])cc1C,inactive
6,c1ccc2c(c1)Nc1ccccc1S2,inactive
7,CCNc1nc(Cl)nc(NC(C)(C)C)n1,inactive
8,Cc1ccc(N)cc1N,inactive
9,O=P(Oc1ccccc1)(Oc1ccccc1)Oc1ccccc1,inactive
10,CC(Cl)(Cl)C(=O)O,inactive
11,Nc1cc2c3c(c1)C(c1ccccc1)=N[C@@H](NC(=O)c1cccnc1)C(=O)N3CC2,inactive
12,CC(C)(C)c1ccc(O)cc1,inactive
13,CCOP(=S)(OCC)SCSCC,inactive
14,CCOC(=O)c1ccccc1C(=O)OCC,inactive
15,CN(C)C(=O)Cl,inactive
16,O=C(O)C1C(C(=O)O)C2(Cl)C(Cl)=C(Cl)C1(Cl)C2(Cl)Cl (stereo not given),inactive
17,CC(Cc1ccc(OCC(=O)O)cc1)NCC(O)c1csc(C(F)(F)F)n1 (stereo not given),inactive
18,CCOc1ccc(C(C)(C)COCc2cccc(Oc3ccccc3)c2)cc1,inactive
19,Nc1ccc2ccccc2c1,inactive
20,CSC(C)(C)C=NO,inactive

row,Structure (SMILES),outcome
1,CC(C)(C)OOC(C)(C)C,inactive
2,CCN(CC)c1ccccc1,inactive
3,c1cc2c3c(cccc3c1)CC2,inactive
4,CCC(C)(C)c1ccc(O)cc1,inactive
5,O=P1(N(CCCl)CCCl)NCCCO1 (stereo not given),inactive
6,CCCCN(CCCC)SN(C)C(=O)Oc1cccc2c1OC(C)(C)C2,inactive
7,OCC1CO1 (stereo not given),inactive
8,ClC1=C(Cl)C2(Cl)C3C(Cl)C(Cl)CC3C1(Cl)C2(Cl)Cl (stereo not given),inactive
9,ClC(Cl)c1ccccc1,inactive
10,O=C(O)C(Cl)Cl,inactive
11,CCCCN(CCCC)N=O,inactive
12,CCCCc1ccccc1,inactive
13,CCOP(=S)(Oc1ccc([N+](=O)[O-])cc1)c1ccccc1 (stereo not given),inactive
14,Cc1cccc(N)c1,inactive
15,[N-]=[N+]=[N-],inactive
16,c1nc[nH]n1,inactive
17,CCOS(=O)(=O)OCC,inactive
18,CCCCCCCc1ccc(O)cc1,inactive
19,Cc1ccc(O)cc1C,inactive
20,Nc1ccc(Cl)cc1,inactive
